# Source: PubChem BioAssay (EPA / NIEHS)
# Records with an inconclusive call do not appear. The source made the active and inactive calls. How the source made its calls, unless noted: active means hit-call score of the fitted dose curve at least 0.9, where 1 is the maximum; inconclusive means response in the unintended direction; inactive means score below 0.9.
# What was measured:
# [1] = ATG_TAL_CIS: Attagene CIS-FACTORIAL HepG2 Assay for human TAL Basal Promoter (AID 2282966; active means hit-call score of the fitted dose curve at least 0.9, where 1 is the maximum; inactive means score below 0.9;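 further: background control endpoint measuring basal TAL promoter reporter mRNA not a specific factor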); details: HepG2 Attagene cis-factorial TAL promoter reporter; actives raise or lower the signal
# In short: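 After 24 hours of chemical exposure, transfected HepG2 cells yielded RNA that was converted to 6-FAM-labelled, HpaI-digested reporter fragments for capillary electrophoresis. Values derive from bidirectional fitting against DMSO controls.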
# [2] = ATG_TGFb_CIS: Attagene CIS-FACTORIAL HepG2 Assay for human Transforming Growth Factor (TGF) (AID 2282967; active means hit-call score of the fitted dose curve at least 0.9, where 1 is the maximum; inactive means score below 0.9); details: HepG2 Attagene CIS TGFb reporter, mRNA transcription; actives raise or lower the signal
# In short: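 Endogenous TGFB1-linked transcription factor activity read as reporter mRNA via RT-PCR and capillary electrophoresis, 24 h after dosing transiently transfected HepG2 cells. Gain or loss of signal fitted relative to DMSO.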
# [3] = ATG_VDRE_CIS: Attagene CIS-FACTORIAL HepG2 Assay for human Vitamin D Receptor Element (VDRE) (AID 2282968; active means hit-call score of the fitted dose curve at least 0.9, where 1 is the maximum; inactive means score below 0.9); details: HepG2 VDRE cis-reporter transcription, actives raise or lower the signal
# In short: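 Compounds were applied for 24 h to HepG2 cells transfected with promoter-regulated reporter units. Total RNA was reverse-transcribed, and reporter amplicons were fluorescently labelled and sized by capillary electrophoresis.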
# [4] = ATG_GAL4_TRANS: Attagene TRANS-FACTORIAL HepG2 Assay for GAL4 (Internal Marker) (AID 2282976); details: HepG2 Attagene TRANS GAL4 internal marker reporter
# In short: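 First, HepG2 cells were transfected with reporter units under GAL4-UAS control. Next, they were treated with chemical for 24 h. Finally, RNA was reverse-transcribed, PCR-amplified, FAM-labelled and resolved by capillary electrophoresis, with induction scored against DMSO.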
# [5] = target: Glucocorticoid receptor (Homo sapiens) (UniProt P04150); test: ATG_GR_TRANS: Attagene TRANS-FACTORIAL HepG2 Assay for human Glucocorticoid Receptor (GR) (AID 2282978); details: HepG2 Attagene TRANS GR reporter, mRNA transcription;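 further: activators score as hits since higher reporter transcript over DMSO is fitted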
# Sequence of Glucocorticoid receptor (Homo sapiens) (P04150 whole entry, looked up, the tested form may be a part): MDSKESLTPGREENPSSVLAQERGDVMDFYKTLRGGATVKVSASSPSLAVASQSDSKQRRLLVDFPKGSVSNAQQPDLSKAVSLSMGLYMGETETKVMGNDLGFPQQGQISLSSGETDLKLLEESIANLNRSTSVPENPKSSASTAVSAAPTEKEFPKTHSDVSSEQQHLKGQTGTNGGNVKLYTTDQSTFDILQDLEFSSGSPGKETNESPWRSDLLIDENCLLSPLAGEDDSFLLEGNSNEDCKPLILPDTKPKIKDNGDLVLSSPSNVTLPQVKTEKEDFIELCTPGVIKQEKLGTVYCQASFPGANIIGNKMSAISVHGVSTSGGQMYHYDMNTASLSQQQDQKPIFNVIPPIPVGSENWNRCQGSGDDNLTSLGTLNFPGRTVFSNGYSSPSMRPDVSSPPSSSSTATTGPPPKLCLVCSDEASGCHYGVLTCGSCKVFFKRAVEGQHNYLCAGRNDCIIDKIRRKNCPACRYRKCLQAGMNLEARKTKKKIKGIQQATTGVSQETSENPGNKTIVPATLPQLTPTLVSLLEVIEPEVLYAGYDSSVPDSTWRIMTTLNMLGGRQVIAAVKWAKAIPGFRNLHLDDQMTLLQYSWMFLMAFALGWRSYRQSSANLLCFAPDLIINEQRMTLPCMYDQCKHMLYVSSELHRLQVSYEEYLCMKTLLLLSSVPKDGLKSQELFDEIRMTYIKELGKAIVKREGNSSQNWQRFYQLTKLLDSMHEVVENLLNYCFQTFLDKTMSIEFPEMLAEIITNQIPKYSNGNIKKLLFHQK
# In short: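 Fluorescent capillary-electrophoresis quantitation of reporter mRNA is the readout, taken 24 h after dosing human HepG2 cells carrying transiently transfected GAL4-UAS reporter units activated by chimeric NR-GAL4 fusions; activity scored as induction over DMSO.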
# [6] = target: Bile acid receptor (Homo sapiens) (UniProt Q96RI1); test: ATG_FXR_TRANS: Attagene TRANS-FACTORIAL HepG2 Assay for Farnesoid X Receptor (FXR) (AID 2282979); details: HepG2 Attagene TRANS FXR-GAL4 reporter transcription;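 further: hits raise reporter mRNA above DMSO so AC50 marks FXR activation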
# In short: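 Transient transfection of HepG2 with multiplexed GAL4-UAS reporter units; exogenous FXR-GAL4 chimera. Dose 24 h → TriZol RNA → oligo(dT) RT → PCR, 6-FAM primer extension, HpaI cut → CE. Gain vs DMSO.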
# [7] = target: Oxysterols receptor LXR-alpha (Homo sapiens) (UniProt Q13133); test: ATG_LXRa_TRANS: Attagene TRANS-FACTORIAL HepG2 Assay for human Liver X Receptor alpha (LXRa) (AID 2282980); details: HepG2 Attagene TRANS reporter, LXRa transactivation
# Sequence of Oxysterols receptor LXR-alpha (Homo sapiens) (Q13133 whole entry, looked up, the tested form may be a part): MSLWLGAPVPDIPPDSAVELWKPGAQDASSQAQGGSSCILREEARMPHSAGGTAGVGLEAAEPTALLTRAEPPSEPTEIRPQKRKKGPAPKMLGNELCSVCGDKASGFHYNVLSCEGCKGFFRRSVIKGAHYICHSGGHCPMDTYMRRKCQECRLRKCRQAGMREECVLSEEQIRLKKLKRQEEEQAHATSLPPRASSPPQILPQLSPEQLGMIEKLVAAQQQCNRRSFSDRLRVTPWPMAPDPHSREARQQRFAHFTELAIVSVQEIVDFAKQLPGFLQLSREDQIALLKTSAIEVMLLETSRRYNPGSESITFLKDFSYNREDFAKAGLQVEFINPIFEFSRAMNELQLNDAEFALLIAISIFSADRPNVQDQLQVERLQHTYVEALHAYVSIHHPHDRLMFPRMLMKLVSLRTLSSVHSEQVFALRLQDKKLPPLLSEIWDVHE
# In short: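 Transfect HepG2 with GAL4-UAS multiplex reporter constructs (TRANS format, chimeric receptor-GAL4); treat 24 h; extract RNA, reverse-transcribe, PCR-amplify, FAM-label, HpaI-digest; resolve fragments by capillary electrophoresis. Upward response vs DMSO.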
# [8] = target: Oxysterols receptor LXR-beta (Homo sapiens) (UniProt P55055); test: ATG_LXRb_TRANS: Attagene TRANS-FACTORIAL HepG2 Assay for human Liver X Receptor beta (LXRb) (AID 2282981); details: HepG2 Attagene TRANS GAL4-LXRb reporter, mRNA
# Sequence of Oxysterols receptor LXR-beta (Homo sapiens) (P55055 whole entry, looked up, the tested form may be a part): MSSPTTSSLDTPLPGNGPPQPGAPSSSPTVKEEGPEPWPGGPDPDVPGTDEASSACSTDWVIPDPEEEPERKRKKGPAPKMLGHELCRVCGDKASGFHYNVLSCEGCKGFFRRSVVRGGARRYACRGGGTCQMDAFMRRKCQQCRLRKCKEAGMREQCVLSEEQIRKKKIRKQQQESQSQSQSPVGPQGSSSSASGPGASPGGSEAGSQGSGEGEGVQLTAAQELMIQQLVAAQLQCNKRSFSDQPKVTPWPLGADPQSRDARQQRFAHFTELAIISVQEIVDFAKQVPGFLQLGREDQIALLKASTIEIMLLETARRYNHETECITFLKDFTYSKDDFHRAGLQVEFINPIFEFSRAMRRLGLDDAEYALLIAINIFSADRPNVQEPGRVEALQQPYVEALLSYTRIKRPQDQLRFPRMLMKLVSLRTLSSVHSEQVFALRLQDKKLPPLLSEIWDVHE
# In short: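 Multiplexed reporter assay, HepG2, 24 h dosing. Fluorescence of labelled RT-PCR products after capillary electrophoresis gives transcript level; positive fitting direction relative to DMSO.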
# [9] = ATG_M_06_TRANS: Attagene TRANS-FACTORIAL HepG2 Assay for M06 Transcription Factor (Internal Marker) (AID 2282983); details: HepG2 Attagene TRANS M06 internal marker reporter
# In short: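 Background control endpoint: reporter mRNA from transiently transfected HepG2 after 24 h dosing, detected by RT-PCR with capillary electrophoresis fluorescence. Analysed for gain versus DMSO.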
# [10] = ATG_M_32_TRANS: Attagene TRANS-FACTORIAL HepG2 Assay for M32 Transcription Factor (Internal Marker) (AID 2282984); details: HepG2 Attagene TRANS M32 internal marker reporter
# In short: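 Internal-marker readout from a multiplexed transcription reporter panel. HepG2 cells were transfected with GAL4-UAS reporter units, treated 24 hours, and reporter transcript levels determined by fluorescence after RT-PCR and capillary separation.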
# [11] = target: Nuclear receptor subfamily 4 group A member 2 (Homo sapiens) (UniProt P43354); test: ATG_NURR1_TRANS: Attagene TRANS-FACTORIAL HepG2 Assay for human Nuclear Receptor Related Protein 1 (NURR1) (AID 2282985); details: HepG2 Attagene TRANS reporter, mRNA readout
# Sequence of Nuclear receptor subfamily 4 group A member 2 (Homo sapiens) (P43354 whole entry, looked up): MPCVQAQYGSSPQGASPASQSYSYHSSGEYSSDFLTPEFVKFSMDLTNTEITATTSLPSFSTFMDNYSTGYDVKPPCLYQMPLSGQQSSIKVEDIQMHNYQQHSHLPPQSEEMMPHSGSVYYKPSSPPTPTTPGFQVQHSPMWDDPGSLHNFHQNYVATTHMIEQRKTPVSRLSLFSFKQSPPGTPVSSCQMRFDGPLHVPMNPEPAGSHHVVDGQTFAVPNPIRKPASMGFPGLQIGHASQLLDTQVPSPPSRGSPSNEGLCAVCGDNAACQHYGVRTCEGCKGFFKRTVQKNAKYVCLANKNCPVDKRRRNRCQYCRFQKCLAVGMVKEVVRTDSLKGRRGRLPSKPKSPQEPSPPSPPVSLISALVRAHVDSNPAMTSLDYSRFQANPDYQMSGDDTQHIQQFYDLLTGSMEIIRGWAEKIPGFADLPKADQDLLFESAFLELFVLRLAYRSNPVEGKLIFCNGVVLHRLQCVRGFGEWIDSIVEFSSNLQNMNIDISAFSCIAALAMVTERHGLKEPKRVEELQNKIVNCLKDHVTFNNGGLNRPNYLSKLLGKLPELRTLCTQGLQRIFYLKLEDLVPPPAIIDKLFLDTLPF
# In short: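 Endpoint: reporter mRNA increase relative to DMSO. HepG2 cells transfected with reporter units, treated 24 h; RNA processed by RT-PCR, labelling, HpaI digestion and capillary electrophoresis.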
# [12] = target: Transcriptional activator Myb (Homo sapiens) (UniProt P10242); test: ATG_Myb_CIS: Attagene CIS-FACTORIAL HepG2 Assay for human Myeloblastosis (Myb) Proto-Oncogene Transcription Factor (AID 2282986; active means hit-call score of the fitted dose curve at least 0.9, where 1 is the maximum; inactive means score below 0.9); details: HepG2 Attagene CIS-FACTORIAL Myb reporter transcription; actives raise or lower the signal
# Sequence of Transcriptional activator Myb (Homo sapiens) (P10242 whole entry, looked up): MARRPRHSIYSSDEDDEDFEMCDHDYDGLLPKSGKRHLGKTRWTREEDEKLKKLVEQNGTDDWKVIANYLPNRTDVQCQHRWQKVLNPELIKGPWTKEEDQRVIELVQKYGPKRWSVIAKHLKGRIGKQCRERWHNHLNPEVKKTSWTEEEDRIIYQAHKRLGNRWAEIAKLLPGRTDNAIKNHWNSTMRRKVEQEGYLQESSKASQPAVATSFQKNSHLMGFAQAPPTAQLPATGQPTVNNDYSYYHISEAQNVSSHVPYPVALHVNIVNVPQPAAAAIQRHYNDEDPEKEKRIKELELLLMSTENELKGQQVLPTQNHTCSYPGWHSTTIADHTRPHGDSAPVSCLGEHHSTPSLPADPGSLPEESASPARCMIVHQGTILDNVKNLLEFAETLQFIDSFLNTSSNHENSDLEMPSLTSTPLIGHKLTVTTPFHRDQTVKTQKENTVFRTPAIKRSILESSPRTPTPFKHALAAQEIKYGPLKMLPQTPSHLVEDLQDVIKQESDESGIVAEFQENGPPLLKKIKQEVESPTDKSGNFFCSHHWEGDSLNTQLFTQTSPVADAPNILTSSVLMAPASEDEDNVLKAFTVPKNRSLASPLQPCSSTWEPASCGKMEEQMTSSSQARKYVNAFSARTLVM
# In short: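 Reporter transcript levels, quantified by fluorescent RT-PCR and capillary electrophoresis, serve as the read-out. Transfected HepG2 cells carrying cis-promoter reporter units are dosed for 24 hours, and curves are fitted bidirectionally against DMSO controls.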
# [13] = target: Nuclear respiratory factor 1 (Homo sapiens) (UniProt Q16656); test: ATG_NRF1_CIS: Attagene CIS-FACTORIAL HepG2 Assay for human Nuclear Respiratory Factor 1 (NRF1) Orphan Gene (AID 2282987; active means hit-call score of the fitted dose curve at least 0.9, where 1 is the maximum; inactive means score below 0.9); details: HepG2 NRF1 cis-element reporter, Attagene multiplex; actives raise or lower the signal
# Sequence of Nuclear respiratory factor 1 (Homo sapiens) (Q16656 whole entry, looked up): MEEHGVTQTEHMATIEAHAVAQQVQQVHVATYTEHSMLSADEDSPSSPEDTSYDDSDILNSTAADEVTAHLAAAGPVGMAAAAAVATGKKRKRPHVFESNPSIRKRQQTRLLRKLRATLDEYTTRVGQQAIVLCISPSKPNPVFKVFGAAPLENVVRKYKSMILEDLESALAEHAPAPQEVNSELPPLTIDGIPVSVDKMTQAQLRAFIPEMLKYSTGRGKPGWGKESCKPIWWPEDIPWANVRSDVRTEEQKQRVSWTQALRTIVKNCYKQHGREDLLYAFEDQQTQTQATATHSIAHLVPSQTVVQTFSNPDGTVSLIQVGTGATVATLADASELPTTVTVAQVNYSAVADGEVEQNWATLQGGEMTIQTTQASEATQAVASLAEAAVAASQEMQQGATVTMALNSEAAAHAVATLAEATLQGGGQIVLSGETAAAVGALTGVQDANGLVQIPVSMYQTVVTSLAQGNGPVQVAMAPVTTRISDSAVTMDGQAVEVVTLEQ
# In short: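 Multiplexed cis-reporter assay, HepG2 cells, 24 h treatment. Total RNA → oligo(dT) RT → PCR with reporter-specific primers → 6-FAM primer extension → HpaI cut → CE. Bidirectional fit vs DMSO.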
# [14] = target: Nuclear receptor subfamily 1 group I member 3 (Homo sapiens) (UniProt Q14994); test: ATG_CAR_TRANS: Attagene TRANS-FACTORIAL HepG2 Assay for human Constitutive Androstane Receptor (CAR) (AID 2282969); details: HepG2 Attagene TRANS-FACTORIAL CAR reporter;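 further: activators raise reporter mRNA above DMSO so AC50 marks induction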
# Sequence of Nuclear receptor subfamily 1 group I member 3 (Homo sapiens) (Q14994 whole entry, looked up, the tested form may be a part): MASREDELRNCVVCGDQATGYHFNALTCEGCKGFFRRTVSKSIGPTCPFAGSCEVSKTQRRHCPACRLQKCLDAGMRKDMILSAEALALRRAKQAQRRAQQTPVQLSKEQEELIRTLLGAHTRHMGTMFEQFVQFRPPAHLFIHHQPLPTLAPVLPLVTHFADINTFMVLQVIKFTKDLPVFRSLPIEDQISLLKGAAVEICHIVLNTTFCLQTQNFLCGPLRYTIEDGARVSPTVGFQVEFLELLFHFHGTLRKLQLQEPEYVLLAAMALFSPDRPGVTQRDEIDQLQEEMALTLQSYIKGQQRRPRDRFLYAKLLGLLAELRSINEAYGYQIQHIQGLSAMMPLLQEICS
# In short: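 Transiently transfected HepG2, multiplex TRANS reporters (CAR-Gal4 chimera driving GAL4-UAS reporter). 24 h dosing. Readout: reporter transcript by RT-PCR + capillary electrophoresis, fluorescence intensity; positive direction vs DMSO.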
# [15] = target: Estrogen receptor (Homo sapiens) (UniProt P03372); test: ATG_ERa_TRANS: Attagene TRANS-FACTORIAL HepG2 Assay for human Estrogen Receptor alpha (ERa) (AID 2282970); details: HepG2 Attagene TRANS ERa GAL4 reporter, mRNA
# Sequence of Estrogen receptor (Homo sapiens) (P03372 whole entry, looked up, the tested form may be a part): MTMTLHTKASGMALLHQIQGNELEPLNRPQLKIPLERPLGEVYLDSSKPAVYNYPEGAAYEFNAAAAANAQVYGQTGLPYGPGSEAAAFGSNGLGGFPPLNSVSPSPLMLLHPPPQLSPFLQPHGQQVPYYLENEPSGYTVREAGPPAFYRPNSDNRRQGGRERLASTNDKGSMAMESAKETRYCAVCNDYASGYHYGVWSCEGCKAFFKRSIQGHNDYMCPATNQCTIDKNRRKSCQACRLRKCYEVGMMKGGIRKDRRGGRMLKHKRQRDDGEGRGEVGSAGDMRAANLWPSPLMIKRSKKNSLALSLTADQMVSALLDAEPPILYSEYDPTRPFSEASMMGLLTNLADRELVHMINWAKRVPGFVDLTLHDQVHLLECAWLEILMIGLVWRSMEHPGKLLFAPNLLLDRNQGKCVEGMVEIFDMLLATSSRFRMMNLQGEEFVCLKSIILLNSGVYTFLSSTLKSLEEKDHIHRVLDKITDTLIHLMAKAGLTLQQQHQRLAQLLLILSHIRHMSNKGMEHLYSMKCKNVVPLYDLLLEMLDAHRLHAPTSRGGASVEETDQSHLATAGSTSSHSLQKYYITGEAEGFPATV
# In short: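 Liver-derived HepG2 cells expressing chimeric nuclear receptor-Gal4 proteins from transient transfection were exposed for 24 hours. Gain of reporter mRNA signal versus DMSO, read by capillary electrophoresis of FAM-labelled PCR products, was recorded.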
# [16] = target: X-box-binding protein 1 (Homo sapiens) (UniProt P17861); test: ATG_Xbp1_CIS: Attagene CIS-FACTORIAL HepG2 Assay for human X-box Binding Protein 1 (XBP1) (AID 2282972; active means hit-call score of the fitted dose curve at least 0.9, where 1 is the maximum; inactive means score below 0.9); details: HepG2 XBP1 cis-element reporter, Attagene multiplex; actives raise or lower the signal
# Sequence of X-box-binding protein 1 (Homo sapiens) (P17861 whole entry, looked up): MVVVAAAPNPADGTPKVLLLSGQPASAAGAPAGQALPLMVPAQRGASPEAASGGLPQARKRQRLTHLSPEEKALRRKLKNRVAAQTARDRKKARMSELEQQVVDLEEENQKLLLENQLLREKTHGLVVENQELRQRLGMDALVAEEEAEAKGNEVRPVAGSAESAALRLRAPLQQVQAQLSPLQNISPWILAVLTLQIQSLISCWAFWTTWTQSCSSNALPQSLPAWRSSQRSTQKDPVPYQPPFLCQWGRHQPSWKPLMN
# In short: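 Changes in reporter transcript abundance, read by RT-PCR and capillary electrophoresis, reflect endogenous transcription factor activity. Transfected HepG2 cells received compound for 24 hours; DMSO defined baseline for bidirectional analysis.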
# [17] = target: Hepatocyte nuclear factor 4-alpha (Homo sapiens) (UniProt P41235); test: ATG_HNF4a_TRANS: Attagene TRANS-FACTORIAL HepG2 Assay for human Hepatocyte Nuclear Factor 4 alpha (HNF4a) (AID 2282982); details: HepG2 HNF4a transactivation reporter, mRNA readout
# In short: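 Endpoint reflects transcriptional activation of a GAL4-UAS reporter by an HNF4a-GAL4 chimera in transfected HepG2 cells, 24 h post-dosing. Fluorescence from RT-PCR products separated by capillary electrophoresis; DMSO baseline.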
# [18] = target: Steroid hormone receptor ERR1 (Homo sapiens) (UniProt P11474); test: ATG_ERRa_TRANS: Attagene TRANS-FACTORIAL HepG2 Assay for human Estrogen-Related Receptor alpha (ERRa) (AID 2282971); details: HepG2 Attagene TRANS reporter, ERRa transactivation
# In short: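 Reporter transcript induction was quantified by RT-PCR and capillary electrophoresis of FAM-labelled, HpaI-cut products after 24 h treatment of HepG2 cells carrying transiently transfected GAL4-UAS reporter units and an exogenous ERRa-Gal4 fusion; activity scored as increase over DMSO.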
# [19] = target: Estrogen-related receptor gamma (Homo sapiens) (UniProt P62508); test: ATG_ERRg_TRANS: Attagene TRANS-FACTORIAL HepG2 Assay for human Estrogen-Related Receptor gamma (ERRg) (AID 2282977); details: HepG2 Attagene TRANS reporter, ERRg transactivation;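 further: hits increase reporter signal over DMSO so potencies reflect activators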
# In short: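 Exogenous NR-Gal4 chimera activity measured as reporter transcript induction after 24 h in transiently transfected HepG2 cells. RNA reverse-transcribed, PCR-amplified, 6-FAM-labelled and resolved by capillary electrophoresis; increase over DMSO baseline.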
smiles,measurement,setting,value
CCCc1c(OCCCOc2ccc(OCC(=O)O)cc2)ccc(C(C)=O)c1O,outcome,[1],inactive
same,AC50,[2],70.5 µM (active)
same,AC50,[3],27.5 µM (active)
same,outcome,[4],inactive
same,outcome,[5],inactive
same,outcome,[6],inactive
same,outcome,[7],inactive
same,outcome,[8],inactive
same,outcome,[9],inactive
same,outcome,[10],inactive
same,AC50,[11],100 µM (active)
same,outcome,[12],inactive
same,AC50,[13],100 µM (active)
CC(=O)[O][Al][O]C(C)=O,outcome,[1],inactive
same,outcome,[2],inactive
same,outcome,[3],inactive
same,outcome,[4],inactive
same,outcome,[7],inactive
same,outcome,[9],inactive
same,outcome,[11],inactive
same,outcome,[12],inactive
same,outcome,[13],inactive
OCCCCCO,outcome,[1],inactive
same,outcome,[2],inactive
same,outcome,[14],inactive
same,AC50,[15],76.1 µM (active)
same,outcome,[16],inactive
same,outcome,[4],inactive
same,outcome,[7],inactive
same,outcome,[8],inactive
same,outcome,[9],inactive
same,outcome,[10],inactive
same,outcome,[12],inactive
same,outcome,[13],inactive
Cc1ccc(C(C)C)cc1O,outcome,[1],inactive
same,outcome,[2],inactive
same,AC50,[3],26.9 µM (active)
same,outcome,[4],inactive
same,outcome,[5],inactive
same,outcome,[17],inactive
same,outcome,[9],inactive
same,outcome,[10],inactive
same,outcome,[11],inactive
same,outcome,[12],inactive
same,outcome,[13],inactive
O=[N+]([O-])c1cc(C(F)(F)F)ccc1Cl,outcome,[1],inactive
same,outcome,[2],inactive
same,outcome,[14],inactive
same,outcome,[18],inactive
same,outcome,[16],inactive
same,outcome,[5],inactive
same,outcome,[17],inactive
same,outcome,[9],inactive
same,outcome,[10],inactive
same,outcome,[13],inactive
O=C(Nc1ccccc1)c1cc([N+](=O)[O-])ccc1Cl,outcome,[1],inactive
same,outcome,[2],inactive
same,outcome,[14],inactive
same,AC50,[15],5.47 µM (active)
same,outcome,[19],inactive
same,outcome,[6],inactive
same,outcome,[7],inactive
same,outcome,[8],inactive
same,outcome,[9],inactive
same,outcome,[10],inactive
same,outcome,[11],inactive
same,outcome,[12],inactive
same,outcome,[13],inactive
